Anthrax LT inh – qHTS Assay for Anthrax Lethal Toxin Internalization; hit rate 0.67% among 70,000; Potency, µM (titrated, usually from 40 µM), inactives show at the top dose activity change, negative = inhibition, hits mostly inhibitors; Cells, anthrax lethal toxin internalization, FRET ratio (460/530); note: % is set by controls: 0 for no effect and ±100 for the full control effect; nearly all actives have a fitted effect of over 50% in size
AmpC inh no det – Promiscuous and Specific Inhibitors of AmpC Beta-Lactamase (assay without detergent). P00811. AmpC nitrocefin hydrolysis, absorbance 480 nm, no detergent. Potency, µM (top dose mostly 28.7 µM), without a hit: at the top dose activity change, negative = inhibition. hit rate 1.8% among 71,000. AID 585, 2007; note: % of control where 0% means no effect
Target sequence (P00811 whole entry, looked up): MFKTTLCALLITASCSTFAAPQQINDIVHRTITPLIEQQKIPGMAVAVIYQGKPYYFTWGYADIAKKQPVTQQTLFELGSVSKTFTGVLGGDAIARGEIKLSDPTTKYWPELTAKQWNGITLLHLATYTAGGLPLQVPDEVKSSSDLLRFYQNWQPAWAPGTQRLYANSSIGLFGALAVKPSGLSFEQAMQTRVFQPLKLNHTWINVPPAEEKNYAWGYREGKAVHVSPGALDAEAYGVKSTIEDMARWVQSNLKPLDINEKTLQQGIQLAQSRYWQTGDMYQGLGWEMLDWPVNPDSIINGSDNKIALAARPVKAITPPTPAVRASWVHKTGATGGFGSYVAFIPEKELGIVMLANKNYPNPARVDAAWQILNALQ
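AmpC, 20 mM phosphate pH 7.0; 15 min cpd preinc, RT; start with nitrocefin (800 uM stock); A480 kinetic read, 20 s intervals, 4 min. No-enzyme wells = negative control.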
AmpC inh det – Promiscuous and Specific Inhibitors of AmpC Beta-Lactamase (assay with detergent); P00811; purified AmpC, nitrocefin hydrolysis with detergent; Potency, µM (highest dose often 28.7 µM), without a hit: top-dose activity change, negative = inhibition; hit rate 0.09% among 71,000; active = well fitted curve in the direction sought with a large enough effect; inconclusive = small, poorly fitted or top-dose-only effect; note: % is set by controls: 0 for no effect and ±100 for the full control effect
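E. coli AmpC (5.3 nM) in 20 mM phosphate pH 7.0 with 0.01% Triton X-100, preincubated 15 min RT with compound; nitrocefin (2 uL of 800 uM stock) hydrolysis followed by 480 nm absorbance every 20 s over 4 min.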
SmPrx2 inh – Schistosoma Mansoni Peroxiredoxins (Prx2); Schistosoma mansoni peroxiredoxin 2 (Prx2); S. mansoni Prx2 activity coupled to TGR/GSH (TGR is thioredoxin glutathione reductase), NADPH fluorescence loss, qHTS; Potency, µM; hit rate 0.07% among 65,000
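Prx2 activity was followed as the loss of NADPH fluorescence (ex 365/em 450 nm), read every 30 sec for 8 min after H2O2 start. The enzyme mix (50 nM Prx2, 25 nM TGR, GSH, NADPH; pH 7.4 phosphate buffer) was incubated with compound for 15 min at room temperature first.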
The depositor's hits bear a star; ? = inconclusive; / = no result shown; [ ] = another dose, or the depositor's remark. A selection: hits, their analogues and other compounds. The true share with any hit is near 2.4%. Unless noted, calls come from the whole dose curve. Potency is the fitted concentration of half-maximal effect.

SMILES | Anthrax LT inh | AmpC inh no det | AmpC inh det | SmPrx2 inh
COc1ccc(S(=O)(=O)Cc2ccc(C(=O)NCc3cccs3)o2)cc1 | -11% | 4µM*[single pt active] | 8% | >57
COCCCNC(=O)c1ccc(CS(=O)(=O)c2ccc(OC)cc2)o1 | -11% | 4µM*[single pt active] | 12% | >57
Cc1cc(C)nc(SCCc2cccc[n+]2C)n1 | -8%[8 µM] | 10%[5.75 µM] | -3%[5.75 µM] | ?
Cc1nc(NC2CCCCC2)c2nc(-c3ccccc3)n(CC3CCN(C)CC3)c2n1 | -7% | 45% | 16% | /
O=C(Cc1ccc2c(c1)OCCO2)c1c(O)cc(O)cc1O | -1% | 10µM* | -4% | >57
NS(=O)(=O)c1ccc(CCNC(=O)C2CCCN(S(=O)(=O)c3cccnc3)C2)cc1 (stereo not given) | -10% | 4µM*[single pt active] | 13% | >57
O=C(NCCN1CCOCC1)c1cc(-c2ccc(Cl)cc2)on1 | ? | 33% | 10% | >57
Cc1cc(C)cc(NC(=O)CSc2nnc(Cn3c(=O)sc4ccccc43)n2C)c1 | -1% | 4µM*[single pt active] | 9% | >57
CC(C)[C@@H]1OC(=O)C=CC=CC=CC=CC=CC[C@@H](O)[C@H](C)[C@@H](O)C[C@H](O)C[C@H](O)C[C@H](O)C[C@H](O)C[C@H](O)C[C@H](O)C=C[C@@H]1C | 0%[8 µM] | 39%[5.75 µM] | -4%[5.75 µM] | >57
O=C(COC(=O)Cc1ccc(S(=O)(=O)N2CCOCC2)s1)NCc1ccccc1 | -3% | 14% | -3% | >57
O=C(Oc1ccc2c3c(c(=O)oc2c1)CCCC3)c1ccco1 | ? | 2% | 6% | 55*
NC(=O)c1ncn([C@@H]2O[C@@H](CO)[C@@H](O)[C@H]2O)n1 | / | 8% | -3% | ?
Cc1ccccc1-c1nc(CS(=O)CC(=O)NCCN2CCOCC2)c(C)o1 (stereo not given) | -6% | 4µM*[single pt active] | 15% | >57
Cn1nc(OCC(N)=O)ccc1=O | -6% | 5% | -5% | >57
CC(=O)NCCNc1cc(-c2ccccc2C)ncn1 | -3% | 9% | 9% | >57
O=[N+]([O-])c1cc(N(CCO)CCO)ccc1NCCO | -8% | -6% | 10% | /
O=C(NCCN1C(=O)C2C3C=CC(C3)C2C1=O)N1CCOCC1 (stereo not given) | -7% | 4µM*[single pt active] | 12% | >57
Cc1ccc2c(c1)C(=O)[C@@]1(O)CCN(c3ccccc3)C1=N2 | 11% | 18% | 0% | >57
CN1CCc2c(sc3c2C(=O)NC(c2ccco2)N3)C1 (stereo not given) | ? | 9% | 22% | >57
COc1cc(C2CC(=O)N3CN(c4ccccc4C)CSC3=C2C#N)cc(OC)c1OC (stereo not given) | ? | 48% | -6% | >57
Cc1ccc(CCNC(=O)CC2Oc3ccc(C)cc3NC2=O)cc1 (stereo not given) | 8% | 4µM*[single pt active] | 12% | >57
Cc1cc(C)n2nc(S(=O)(=O)NCCc3ccccc3)nc2n1 | -10% | 4µM*[single pt active] | 14% | >57
CCNc1ncc2ncc(=O)n(Cc3cccs3)c2n1 | -12% | 19% | 0% | >57
C=CCn1c2ccccc2c2nnc(SCCCn3c(=O)[nH]c4ccccc43)nc21 | 6.3µM* | 21% | -3% | /
O=C(NCc1cccs1)c1cc2c(s1)-c1ccccc1OC2 | ? | 16µM* | 10% | >57
SMILES | Anthrax LT inh | AmpC inh no det | AmpC inh det | SmPrx2 inh
CC1=C(C(=O)OC(C)C)C(c2cccs2)n2ncnc2N1 (stereo not given) | ? | 4µM*[single pt active] | 13% | >57
O=C(Cn1nc(Cc2cccnc2)c2ccccc2c1=O)NCCCN1CCCC1=O | -9% | 4% | 8% | >57
CCOC(=O)N1CCN(c2c(NCCCOC(C)C)c(=O)c2=O)CC1 | -14% | 4µM*[single pt active] | 8% | >57
O=S(=O)(Nc1nccs1)c1cc(Cl)ccc1Cl | 2% | 10µM*[single pt active] | -5% | >57
O=c1c2ccccc2sn1-c1ccc(S(=O)(=O)N2CCCCC2)cc1 | 0.16µM* | -7% | -4% | >57
CC(C)=CCc1c2c(c3occ(-c4ccc(O)c(O)c4)c(=O)c3c1O)C=CC(C)(C)O2 | ? | 4µM*[single pt active] | -3%[5.75 µM] | >57
CC(C)c1cc(C(=O)Nc2cc(Cl)ccc2O)no1 | ? | -25% | 1% | >57
N#CC(C#N)=NNc1cccc(Cl)c1 | 2.5µM* | / | / | /
COC(=O)c1ccc(C(NC(=O)OCc2ccccc2)/C(=C/[C@@H](C)C(=O)NCc2ccc(-c3ccccc3)cc2)c2cccnc2)cc1 (stereo not given in full) | 11% | 36% | 12% | /
COc1ccc2c(c1)N(C[C@@H](C)CN(C)C)c1ccccc1S2 | ? | 43%[12.8 µM] | -2%[12.8 µM] | >57
CC(C)Cc1cc(C(=O)Nc2c(F)cc(F)cc2Br)no1 | -23% | 4µM*[single pt active] | 15% | >57
C=CCSC1=N/C(=C\c2ccc3c(c2)OCO3)C(=O)S1 | 22% | 4µM* | 3% | >57
Cc1ccc(S(=O)(=O)C2(C(=O)Nc3ccc(F)cc3)CC2)cc1 | -7% | -7% | 11% | >57
CCCC[C@@H]1C[C@H]1C(NC(=O)c1ccccc1)c1ccccc1 (stereo not given in full) | 2% | -20% | -2% | >57
O=c1cnc2cnc(N3CCOCC3)nc2n1CCc1ccccc1 | ? | 0% | 1% | >57
CC(C)(C)N1C(=O)[C@H]2[C@@H]3[C@H](O)[C@H](O)CC(=O)[C@H]3CC[C@H]2C1=O | 8%[8 µM] | / | / | /
CS(=O)(=O)Nc1cccc(-c2nccc(-n3ccnc3)n2)c1 | -3% | -8% | -14% | >57
CN1CCN(c2ccnc(-c3cccc(NS(C)(=O)=O)c3)n2)CC1 | -17% | 19% | 10% | >57
CCN1CCN(Cc2ccc(NC(=O)Nc3ccccc3)cc2)CC1 | ? | 1% | 3% | >57
Cc1ccc(-c2cn(S(=O)(=O)c3cccc4nsnc34)nc2N)cc1 | 25% | -13% | -3% | >57
C[C@@]12CC[C@H]3[C@@H](CC=C4C[C@H](OS(=O)(=O)O)CC[C@]43C)[C@H]1CCC2=O | ? | 5% | -1% | >57
COc1ccc2c(c1)[C@]1(C)CCC[C@](C)(CO)[C@@H]1CC2 | -12% | 21% | 1% | >57
O=C(COc1ccc(Cl)cc1)Nc1nc(-c2cccs2)cs1 | 10µM* | ? | 1% | >57
CO[C@@H]1/C=C\O[C@]2(C)Oc3c(C)c(O)c4c(O)c(c(/C=N\N5CCN(C)CC5)c(O)c4c3C2=O)NC(=O)/C(C)=C\C=C/[C@H](C)[C@H](O)[C@H](C)[C@H](O)[C@H](C)[C@H](OC(C)=O)[C@@H]1C | -9% | 114% | -1% | >57
Cc1ccc2nc(NC(=O)C3CCCN(S(=O)(=O)c4cnc[nH]4)C3)sc2c1 (stereo not given) | ? | 2% | 3% | >57
SMILES | Anthrax LT inh | AmpC inh no det | AmpC inh det | SmPrx2 inh
Cc1nn(-c2ccccn2)c(C)c1Oc1ccccc1O | 3% | 1% | -1% | >57
C=CCCC/C=C(/C)C(OCc1ccc(OC)cc1)C(CC/C=C(\C)C(N)=O)OC (stereo not given) | 3%[8 µM] | / | / | /
O=C(O)c1ccc(C2SCC(=O)N2Cc2ccccc2)cc1 (stereo not given) | -16% | -8% | 5% | >57
Cc1cccc(-c2nc(CS(=O)CC(=O)NCC3CCCO3)c(C)o2)c1 (stereo not given) | -5% | 4µM*[single pt active] | 11% | >57
O=C1C2CC=CCC2C(=O)N1CC1CCCO1 (stereo not given) | -12% | -11% | -2% | >57
C[C@@H](CNC(N)=O)NC(N)=O | 1%[8 µM] | 6%[5.75 µM] | -3%[5.75 µM] | >57
O=C(COC(=O)Cc1ccc(S(=O)(=O)N2CCCCC2)s1)Nc1ccc2c(c1)OCO2 | -9% | 13µM* | 11% | >57
COc1cc(NC(=O)c2cc(CC(C)C)on2)c(OC)cc1Cl | ? | 4µM*[single pt active] | 10% | >57
CN(Cc1ccccc1)C(=O)CCS(=O)(=O)c1ccc2c(c1)n(C)c(=O)c(=O)n2C | ? | 4µM*[single pt active] | 14% | >57
O=C(c1ccc(CS(=O)(=O)c2ccc(Br)cc2)o1)N1CCCCCC1 | ? | 3.2µM*[single pt active] | 7% | >57

Source: PubChem (National Center for Advancing Translational Sciences (NCATS))
